D2 PAM-1 – Beta-Arrestin HTS for Positive Allosteric Modulators of the Human D2 Dopamine Receptor: Potentiators | D(2) dopamine receptor (Homo sapiens), P14416 | DiscoveRx D2 beta-arrestin cells, luminescence, 90 min; 100% = 57 uM dopamine signal | potentiation, % (test concentration not listed) | 360,000 tested, 0.23% active; in the data active = potentiation above about 50%; inconclusive = mostly about 30% to 49%
Target sequence (P14416 whole entry, looked up): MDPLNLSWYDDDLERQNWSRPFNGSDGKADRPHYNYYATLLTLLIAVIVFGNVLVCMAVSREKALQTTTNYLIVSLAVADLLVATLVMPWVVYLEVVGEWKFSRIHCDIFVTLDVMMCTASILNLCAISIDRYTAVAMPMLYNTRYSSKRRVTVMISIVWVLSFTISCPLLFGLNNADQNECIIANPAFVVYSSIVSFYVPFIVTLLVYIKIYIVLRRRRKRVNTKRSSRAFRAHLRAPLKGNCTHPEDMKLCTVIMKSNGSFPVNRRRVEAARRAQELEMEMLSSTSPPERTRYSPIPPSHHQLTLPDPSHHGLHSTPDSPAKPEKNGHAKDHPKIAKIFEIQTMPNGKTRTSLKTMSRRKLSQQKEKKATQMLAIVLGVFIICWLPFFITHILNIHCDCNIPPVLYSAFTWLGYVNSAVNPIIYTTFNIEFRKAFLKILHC
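D2 cells co-treated with compound plus 50 nM dopamine (EC20) for 90 min at 37 deg C to detect potentiation. Beta-arrestin recruitment was read as enzyme-fragment luminescence after 1 h at ambient temperature. Full response was set by 57 uM dopamine.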
D2 ag-1 – Beta-Arrestin HTS for Positive Allosteric Modulators of the Human D2 Dopamine Receptor: Agonists. AID 624465, 2012. DiscoveRx PathHunter D2 beta-arrestin, luminescence, 90 min; 100% = 57 uM dopamine signal. activation, % (no concentration beside the values). 360,000 tested, 0.084% active. D(2) dopamine receptor (Homo sapiens), P14416; in the data active = activation above about 40%; inconclusive = between about 15% and that limit
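Agonist mode: compounds alone added to overnight-plated D2 PathHunter cells for 90 min at 37 C, with 57 uM final dopamine (EC100) defining full response. Beta-arrestin recruitment detected by chemiluminescent reagent, read after 1 h at ambient temperature.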
D2 PAM-2 – HTS Assay for Positive Allosteric Modulators of the Human D2 Dopamine Receptor: Primary Screen for Potentiators; AID 485347, 2010; D(2) dopamine receptor (Homo sapiens), P14416; 340,000 tested, 0.34% active; potentiation, % at 10 µM; HEK293 T-REx D2, calcium flux, EC20 dopamine potentiation;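 active = potentiation over 3 SD above the plate norm, cut at about 30% in these data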
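Tetracycline-induced HEK293 T-REx cells force-coupled to calcium signalling expressed D2; compounds were pin-added after a 10 s baseline, read kinetically 180 s, then an EC20 dopamine challenge followed with a further 180 s calcium read.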
D2 antag – HTS Assay for Allosteric Antagonists of the Human D2 Dopamine Receptor: Primary Screen for Antagonists | D(2) dopamine receptor (Homo sapiens), P14416 | HEK293 TREx D2 cells, calcium flux, dopamine EC80 | inhibition, % at 10 µM | 340,000 tested, 2% active | AID 485344, 2010; in the data active = inhibition above about 30%; inactive = below that, where a call was filed
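Tetracycline-induced HEK293 TREx cells expressing D2 receptor forced-coupled to calcium signalling, loaded with no-wash calcium dye. Compounds added and calcium flux read 180 s, then dopamine added at EC80 and read a further 180 s.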
D2 ag-2 – HTS Assay for Allosteric Agonists of the Human D2 Dopamine Receptor: Primary Screen for Agonists; activation, % at 2 µM; HEK293 T-REx D2 cells, calcium flux agonist mode; 340,000 tested, 0.53% active; D(2) dopamine receptor (Homo sapiens), P14416;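 active = activation over 3 SD above normal in the single-dose calcium agonist read, cut at about 30% in these data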
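Tetracycline-induced HEK293 T-REx cells with force-coupled D2 receptor, plated overnight at 30 C, loaded with no-wash calcium dye. After a 10 s baseline, compound was pin-added and calcium flux read kinetically for 180 s; calcium rises flagged agonists.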
Hits are given with their value; - = inactive; ? = inconclusive; . = not tested or not shown; ! = a repeat was not active. An excerpt weighted towards active compounds, which were near 2.4% of everything screened.

SMILES	D2 PAM-1	D2 ag-1	D2 PAM-2	D2 antag	D2 ag-2
CCCOc1ccc(NC(=O)CC2C(=O)N(CC)C(=S)N2CCCN2CCN(Cc3ccccc3)CC2)cc1 (centres undefined)	-	?	.	33	-
COCc1c(C(=O)N/N=C\c2cccs2)nnn1-c1nonc1N	-	-	-	-	-
O=C(Nc1ccc(F)cc1)c1cccn1-c1nnc(N2CCCCC2)s1	.	.	-	.	.
CCOc1ccc(NC(=O)CN(C)C(=O)CN2C(=O)c3ccc([N+](=O)[O-])cc3C2=O)cc1OCC	57	-	-	-	-
CCCOc1ccc(N/C=C/C(=O)c2cc(OC)c(OC)c(OC)c2)cc1	83	-	-	-	-
CC(C)CC(=O)Nc1cccc(-c2csc(-c3ccccc3)n2)c1	-	-	-	-	-
CC1=C(C(=O)OCc2ccccc2)C(c2cccc([N+](=O)[O-])c2)NC(=O)N1 (centres undefined)	59	-	-	-	-
O=C(Nc1ccc(Cl)c(C(=O)N2CCOCC2)c1)c1ccccc1	-	-	52.4	-	-
COc1ccccc1NS(=O)(=O)c1cc(C(=O)N2CCCC2)ccc1F	-	-	-	-	-
Nc1nnc(SCC(=O)NNC(=O)c2ccccc2)s1	-	-	-	37	-
Clc1ccccc1CSc1nc2ccncc2[nH]1	-	-	-	32	-
CCCCOc1ccc2c(C)cc(=O)oc2c1OCCCC	-	-	-	43	-
Cc1cc(C(=O)CSc2nnc(-c3ccccc3)o2)c(C)n1CC1COc2ccccc2O1 (centres undefined)	-	-	-	-	-
Cc1ccc(NC(=O)CN2CCN(c3ccccc3F)CC2)cc1F	.	.	-	.	-
CCCCCCc1cc2cc(-c3nnc(-c4ccccc4O)o3)c(=O)oc2cc1O	-	-	-	-	39
COc1cc(Cl)cc(CN2CCC(CCC(=O)NC3CC3)CC2)c1OC	-	-	-	-	-
COc1cc(C(=O)ON=C2C=C(C)C(=O)C(C)=C2)cc(OC)c1OC	64	-	-	-	-
COCCn1c(=O)[nH]c2cc(C(=O)NCCN3CCN(c4ccccc4F)CC3)ccc2c1=O	-	?	-	96.4	83.0
COc1ccc(Cl)cc1NC(=O)CN(C)S(=O)(=O)c1ccc2c(c1)CCCN2C(C)=O	.	.	-	.	-
Cc1cc(C)cc(NC(=O)C(=O)NCC(c2ccc3c(c2)OCO3)N2CCN(C)CC2)c1 (centres undefined)	.	.	-	.	-
Cc1ccc(-c2nnn(CC(=O)N(c3ccccc3)C(C(=O)NC3CCCC3)c3ccco3)n2)o1 (centres undefined)	-	-	-	32.8	-
COc1ccccc1NC(=O)Nc1nc(CC(=O)Nc2cc(F)ccc2F)cs1	56	-	-	-	-
CC(=O)N1c2ccc(S(=O)(=O)N3CCCC3C(=O)Nc3ccc(C)cc3)cc2CC1C (centres undefined)	-	-	-	36.7	-
COC(=O)C1=C(C)NC2=C(C(=O)CC(C)(C)C2)C1c1ccccn1 (centres undefined)	-	-	33	-	-
CS(=O)(=O)N1CCC(C(=O)Nc2cc(C(F)(F)F)ccc2Cl)CC1	-	-	-	-	-
SMILES	D2 PAM-1	D2 ag-1	D2 PAM-2	D2 antag	D2 ag-2
CN(Cc1ccccc1)C(=C(Cl)Cl)C(=C1NCCN1)[N+](=O)[O-]	-	-	-	33.6	-
CCCNc1ncnc2c1c(-c1ccccc1)cn2-c1ccccc1	.	.	-	.	-
CNc1ncnc2c1ncn2[C@H]1CN(CCOC)C[C@@H](CO)O1	-	-	.	.	.
Cc1ccc(NC(=O)CCc2nnc3n(CC(C)C)c(=O)c4ccccc4n23)cc1C	.	.	-	.	.
O=C(CN1CCN(c2ccccc2F)CC1)c1ccc(O)c(O)c1	-	-	-	-	61
S=c1[nH]c(-c2ccccc2)cn1/N=C/c1ccccc1Br	-	-	-	-	-
CC(=O)N(C)c1nnc(-c2ccccn2)s1	-	-	-	43	-
CC1CCN(CCCCOc2ccc(C(=O)c3ccccc3)cc2)CC1	-	-	-	.	.
c1ccc(-c2csc3ncnc(N4CCN(Cc5ccc6c(c5)OCO6)CC4)c23)cc1	-	-	-	-	-
CCOc1ccccc1NC(=O)CSc1nc2c(oc3ccccc32)c(=O)n1C(C)C	.	.	-	.	-
S=C(NCCc1ccccc1)NC1CC2CCC(C1)N2Cc1ccccc1 (centres undefined)	-	-	-	63	-
Cc1noc(C)c1CSc1nc2[nH]ncc2c(=O)n1-c1ccccc1	-	-	32	-	-
CCN1C(=O)CSc2ccc(C(=O)NCc3ccccc3OC)cc21	-	-	34	-	-
CC(C)CN1CCc2nc(N3CCN(C)CC3)ncc2C1	.	.	-	.	-
CN(C)c1ccc(-c2nc(-c3cccs3)c(-c3cccs3)[nH]2)cc1	.	.	-	.	-
O=C(CCCc1nc(-c2ccccc2)no1)Nc1cccnc1	-	-	.	.	.
Cc1noc(C)c1-c1ccc(C(=O)Nc2cccc(C(F)(F)F)c2)c2occc12	-	-	.	.	.
COc1ccc(NC(=O)C2CCCNC2)cc1OCC(C)C (centres undefined)	-	-	-	-	-
Fc1cccc(F)c1CN1CCN(c2ncccn2)CC1	-	?	-	-	33
CCOc1ccc2nc(NC(=O)Nc3ccccc3)sc2c1	-	-	-	31.6	-
COc1cc(Cl)c(C)cc1NC(=O)Cn1cnc2sc(C)c(S(=O)(=O)N3CCCCC3)c2c1=O	.	.	-	.	.
CC1CCC2(CC1)NC(=O)N(CC(=O)Nc1sc3c(c1C(N)=O)CCC3)C2=O (centres undefined)	-	-	-	38	-
O=C1C=C(Nc2ccc(F)cc2)c2ccccc2C1=O	50	-	-	-	-
COc1ccc(NC(=O)CSc2nc(O)c(Cc3ccccc3)c(=O)[nH]2)cc1	-	-	-	52.6	-
Cc1[nH]n2c(=O)c3c(nc2c1-c1ccc(F)cc1)CCCC3	-	-	-	36	-
Cc1cccc(Cn2c(CNS(=O)(=O)c3ccc(Cl)s3)nc3cccnc32)c1	.	.	-	.	-
CN(Cc1nc(-c2ccccn2)no1)S(=O)(=O)c1ccccc1	-	-	.	37	-
Cc1noc(C)c1S(=O)(=O)N1CCC(C(=O)Nc2ccccn2)CC1	-	-	34.5	-	-

High-throughput results: PubChem, National Center for Advancing Translational Sciences (NCATS)
